# TCR act: activators of T cell receptors. primary human leukocytes, anti-CD3, IL-2 HTRF, 48 h. Potency, µM (doses to about 9.22 µM), hits mostly activators. 330,000 tested, under 10 active. AID 504894
#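 HTRF read-out of IL-2 secretion: europium cryptate donor excited at 320nm, d2 acceptor emission at 665nm. Cells were primary human leukocytes incubated 48 hr with compounds and a-CD3 beads, supplying TCR signal only.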
# uPA surface inh: cell surface uPA generation inhibition. cell surface uPA generation assay, qHTS. Potency, µM (doses to about 38.3 µM), hits mostly inhibitors. 330,000 tested, 0.31% active. AID 540303; active means well fitted inhibition curve with a large enough effect; inconclusive means small, poorly fitted or top-dose-only effect; inactive means no such curve, though single readings can be large or run the other way; tested in mouse RAW 264.7 cells; further: nearly all actives have a fitted effect of over 55% in size
# ClpP mod: qHTS Assay for Activators of ClpP; ATP-dependent Clp protease proteolytic subunit (Bacillus subtilis (strain 168)), P80244; purified B. subtilis ClpP, FRET peptide cleavage, 20 min; Potency, µM (series often up to 57.5 µM); 340,000 tested, 1.9% active; AID 651965, 2013; active means well fitted falling curve with a large enough effect; inconclusive means small, poorly fitted or top-dose-only effect; inactive means no such curve, though single readings can be large or run the other way; further: the source files actives as falling curves though it sought activators and does not explain the sign; nearly all actives have a fitted effect of over 65% in size
# Target sequence (P80244 whole entry, looked up): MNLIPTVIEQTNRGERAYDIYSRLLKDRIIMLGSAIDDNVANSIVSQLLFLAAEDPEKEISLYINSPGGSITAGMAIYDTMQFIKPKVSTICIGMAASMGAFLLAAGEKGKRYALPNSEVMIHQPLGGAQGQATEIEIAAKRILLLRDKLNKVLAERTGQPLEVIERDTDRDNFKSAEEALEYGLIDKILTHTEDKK
#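 Purified B. subtilis ClpP, 10 microg/mL final in Tris/HCl pH8 with KCl, BSA, glycerol and Tween-20, cleaved an Abz/nitrotyrosine-quenched decapeptide. Fluorescence (ex 320, em 430) was read at 0 and 20 min at room temperature. Delta was normalized to 5.8 microM ADEP and DMSO/no-enzyme controls.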
# Sfp PPTase inh: Sfp phosphopantetheinyl transferase inhibition; Q9F4F7; 310,000 tested, 3.5% active; AID 1490; Potency, µM, most hits filed as inhibitors; Biochemical Sfp PPTase activity, qHTS;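 further: the enzyme is Sfp with the accession as filed and its product quenches rhodamine fluorescence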
#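 Fluorescence-quenching assay: 15 nM Sfp-PPTase preincubated 15 min at room temperature with compound, then 5 uM rhodamine-CoA and 12.5 uM BHQ-2-labelled YbbR peptide added. Fluorescence (ex 525/em 598 nm) read at start and after 30 min; difference gives rate.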
# Hits are given with their value; - = inactive; ? = inconclusive; . = no result shown. Sampled rows, rich in hits. Any-hit rate of the full collection: about 4.2%. Unless noted, the call rests on the fitted dose curve; in most records, active means well fitted curve in the direction sought with a large enough effect; inconclusive means small, poorly fitted or top-dose-only effect, or another doubt; inactive means no such curve, though single readings can be large; an effect the other way counts as inactive or inconclusive.
SMILES,TCR act,uPA surface inh,ClpP mod,Sfp PPTase inh
CCOc1cc(C2C(C#N)=C(N)Oc3c2c(=O)oc2ccccc32)ccc1OC(=O)c1cccs1 (stereo unspecified),-,-,-,50µM
Cc1ccc2c(c1)=NC(=O)/C(=C/c1c(O)[nH]c(=O)[nH]c1=O)C=2,-,-,-,35µM
Clc1c(Cl)c(Cl)c(Cl)c(Cl)c1Cl,.,.,.,-
O=C1NC(=O)N(Cc2ccc(F)cc2)C(=O)/C1=C/c1cccs1,-,-,-,45µM
CC(C)c1ccc(NC(=O)c2ccc3c(c2)C(=O)N(Cc2cccnc2)C3=O)cc1,-,?,-,-
O=C(CNC(=O)c1ccccc1)NCC(=O)OCC(=O)c1ccc([N+](=O)[O-])cc1,-,-,.,28µM
Cc1cc(/C=C2\C(=O)NC(=O)N(Cc3ccccc3Cl)C2=O)c(C)n1-c1ccc(C(=O)O)cc1,-,.,-,-
O=C(Nc1ccc2nc(SCC(=O)N3CCCc4ccccc43)sc2c1)c1cccc(F)c1,.,.,13µM,.
COc1ccccc1CN1CCCC2(CCN(C(=O)Oc3ccccc3)CC2)C1,.,.,.,-
CCOC(=O)c1ccc(N=C(CC)c2c(O)n(C)c(=O)n(C)c2=O)cc1,-,-,25µM,-
CNC1C2CN3CCC(O2)C13 (stereo unspecified),.,.,.,-
CCn1c(O)c(/C=N/NC(=O)c2ccncc2)c(=O)n(CC)c1=S,-,-,-,79µM
COC[C@H]1OC(=O)c2coc3c2[C@@]1(C)C1=C(C3=O)[C@@H]2CCC(=O)[C@@]2(C)C[C@H]1OC(C)=O,-,-,-,35µM
NC(C(=O)O)c1cc(=O)[nH]o1 (stereo unspecified),-,-,-,79µM
O=C1NC(=O)N(Cc2ccccc2Cl)C(=O)/C1=C/c1cccs1,-,?,-,32µM
O=C(NC1CCCCC1)c1cn(CCN2CCOCC2)c2cc(Cl)ccc2c1=O,.,.,.,-
Cc1nc(Nc2cnc(/C=C/c3cc(C(=O)Nc4cccc(C(F)(F)F)c4)ccc3C)cn2)cc(N2CCNCC2)n1,-,?,-,50µM
N#CC1=C(N)Oc2c(c(=O)oc3ccccc23)C1c1cccnc1 (stereo unspecified),-,-,-,-
Cn1c(=O)n(CC(=O)N2CCC3(CC2)OCCO3)c(=O)c2ccccc21,-,-,?,-
COCCNC(=O)c1c(NC(=O)c2ccc(Br)o2)n(Cc2ccccc2)c2nc3ccccc3nc12,-,-,-,28µM
Oc1cc2c(cc1CN1CCN(c3ccccc3F)CC1)OCO2,-,-,.,-
CC(C)C(O)(C(=O)OC[C@@H]1CC[N+]2([O-])CCCC12)C(C)O (stereo partly specified),.,.,.,-
COCCCNC(=O)c1c(NC(=O)c2ccco2)n(Cc2ccccc2)c2nc3ccccc3nc12,-,-,16µM,-
CN1CSC(=S)N(C)C1,-,-,-,45µM
NCCNC[C@@H](N)CCCN=C(N)N[N+](=O)[O-],.,.,.,-
SMILES,TCR act,uPA surface inh,ClpP mod,Sfp PPTase inh
N=C1c2ccccc2CN1NC(=O)C1CC1,-,-,-,-
CCOP(=S)(OCC)Oc1cc(C)nc(N(CC)CC)n1,.,.,.,-
CCN(CCO)c1ccc(N=Cc2c(O)n(C)c(=S)[nH]c2=O)cc1,-,-,.,40µM
CN1CC[C@@]2(c3cccc(O)c3)Cc3nc4ccccc4cc3C[C@H]2C1,.,.,.,79µM
CCCCCCCCCC[n+]1cccc([C@@H]2CCCN2C)c1,.,.,.,56µM
CCn1cc(C(=O)NCc2ccccc2)c2ccccc21,-,-,-,-
O=C(Cn1c2c(c(-c3ccccc3Cl)cc1=O)CCC2)N1CCC2(CC1)OCCO2,-,-,?,22µM
CCC(=Nc1ccc2c(c1)CCC2)c1c(O)n(C)c(=O)n(C)c1=O,-,-,-,-
CC(=O)O[C@H]1[C@H]2[C@@H](OC(=O)Cc3ccccc3)[C@@H](C)C[C@]2(OC(C)=O)C(=O)/C(C)=C/[C@@H]2[C@H](CC[C@@]13CO3)C2(C)C,.,.,.,-
Cc1ccc2c(c1)=C/C(=C\c1c(O)[nH]c(=S)[nH]c1=O)C(=O)N=2,-,.,.,7.1µM
O=C(O)C1CN(CP(=O)(O)O)CCN1 (stereo unspecified),.,.,.,-
CCOC(=O)CCCc1cc[c]([Sb](=[O])([OH])[OH])cc1,.,.,-,.
CCON=O,.,.,.,-
CCN(CC)C(=O)c1ccc(NC(=O)c2cccc(C(F)(F)F)c2)cc1,-,-,.,-
NC1CCCCC1N (stereo unspecified),.,.,.,-
